HTR5A inv ag: HTR5A inverse agonists in luminescence cell assay, primary screen, counter-screen for OPRM1-OPRD1 heterodimer inverse agonist project, full-deck HTS | 5-hydroxytryptamine receptor 5A (Homo sapiens), P47898 | HTR5A cell line, inverse agonism | inhibition, % at 9.3 µM | 340,000 tested, 0.083% active | AID 504634, 2011; in the data active = inhibition mostly above about 23%, no sharp cut-off; inactive = mostly below about 18%
Target sequence (P47898 whole entry, looked up): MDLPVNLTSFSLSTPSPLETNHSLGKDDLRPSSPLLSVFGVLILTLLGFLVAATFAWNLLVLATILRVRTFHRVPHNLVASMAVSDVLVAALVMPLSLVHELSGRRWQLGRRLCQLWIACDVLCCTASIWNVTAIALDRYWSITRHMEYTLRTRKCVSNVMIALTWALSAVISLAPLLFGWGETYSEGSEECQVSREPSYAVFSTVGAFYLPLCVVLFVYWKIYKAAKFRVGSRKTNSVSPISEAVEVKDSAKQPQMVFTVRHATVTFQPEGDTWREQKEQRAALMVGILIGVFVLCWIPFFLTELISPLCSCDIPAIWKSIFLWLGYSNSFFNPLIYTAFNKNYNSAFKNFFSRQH
OPRM1-OPRD1 inv: inverse agonists of MOR-DOR heterodimerization, primary screen, cell-based, luminescence; Mu-type opioid receptor (Homo sapiens) + Delta-type opioid receptor (Homo sapiens), …; cell-based MOR-DOR heterodimer luminescence, inverse agonism; inhibition, % at 9.3 µM; 340,000 tested, 0.21% active; in the data active = inhibition above about 22%, passing the limit was not always enough
MOR-DOR ag: agonists of OPRM1-OPRD1 heterodimerization, primary screen, cell-based, luminescence; activation, % at 9.3 µM; cells; 340,000 tested, 0.3% active; Mu-type opioid receptor (Homo sapiens) + Delta-type opioid receptor (Homo sapiens), …; in the data active = activation above about 18%
HTR5A ag: HTR5A agonists in luminescence cell assay, primary screen, counter-screen for OPRM1-OPRD1 heterodimer agonist project, full-deck HTS | 5-hydroxytryptamine receptor 5A (Homo sapiens), P47898 | cell-based | activation, % at 9.3 µM | 340,000 tested, 0.61% active | AID 504692, 2011; in the data active = activation mostly above about 9.5%, no sharp cut-off; inactive = mostly below about 7.6%
Each line names hits and unclear results; the compound was inactive in the other large screens. Shown are actives, neighbours in structure and some others; about 1.1% of the full set was active somewhere.

COc1ccc(C2C(C#N)=C3NC(=O)c4c(sc5c4CCCCC5)N3C3=C2C(=O)CC(C)(C)C3)cc1 (stereo not drawn)	none
CCOCCCNc1nc2c(C)cccn2c(=O)c1/C=C1\SC(=S)N(C(C)CC)C1=O (stereo not drawn)	MOR-DOR ag 18.2
CCOc1cc(/C=N/NC(=O)c2ccncc2)ccc1OC(=O)c1ccccc1	none
O=C(CSc1nnc(-c2ccccc2Br)o1)N1CCN(C(=O)c2ccco2)CC1	none
COc1ccc(COC(=O)C2=C(C)NC(=O)NC2c2cc(OC)ccc2OC)cc1 (stereo not drawn)	none
CC(C)CN1CCN(Cc2nc(C(C)C)cs2)CC1CCO (stereo not drawn)	HTR5A ag 11
O=C(c1ccc(Cl)c(S(=O)(=O)N2CCCC2)c1)N1CCN(c2ccccn2)CC1	HTR5A ag 11.8
COc1ccc(Cl)cc1NC(=O)CSc1nnc(C)c(=O)n1N	none
CC1Nc2ncnc(N3CCN(c4ccccc4)CC3)c2N(Cc2ccc(Br)cc2)C1=O (stereo not drawn)	HTR5A inv ag 69.1, OPRM1-OPRD1 inv 70.8
CC1=C/C(=N\OS(=O)(=O)c2ccccc2)C(C(C)C)=CC1=O	MOR-DOR ag 186.1, HTR5A ag 19.8
NNc1nc(-c2ccccc2)cc(-c2ccccc2)n1	HTR5A inv ag 43, OPRM1-OPRD1 inv 52
Cc1ccc2c(c1)c1c3n2CCN(C(=O)CN2CCN(C)CC2)C3CCC1 (stereo not drawn)	HTR5A ag 9.1
COc1ccccc1CC(=O)N1CCN(S(=O)(=O)c2ccccc2)CC1	HTR5A ag 13
CCCOc1ccc(C(=O)NC(=S)NNC(=O)c2c(-c3ccccc3)noc2C)cc1	HTR5A inv ag 44, OPRM1-OPRD1 inv 46
CSc1cccc(N=C2C(=O)Nc3ccccc32)c1	OPRM1-OPRD1 inv 52
COc1ccc(NC(=S)NCCc2c[nH]c3ccccc23)c(OC)c1	none
O=C(NCc1ccco1)c1sc2cc(Cl)ccc2c1Cl	none
COc1cc(NC(=O)c2cccc3c2C(=O)N(C2CCCCC2)C3)cc(OC)c1OC	HTR5A ag 11.0
Cc1cc(C)nc(N2CCCC(C(=O)NCc3cccc(C(F)(F)F)c3)C2)n1 (stereo not drawn)	HTR5A ag 12
CCc1ccc(S(=O)(=O)/N=C2\C=C(Nc3ccc(C(=O)O)cc3)C(=O)c3ccccc32)cc1	none
CCCOC(=O)c1ccc(NC(=O)c2cccc(S(=O)(=O)N3CCN(C(C)=O)CC3)c2)cc1	none
Cc1ccc(NC(=O)c2ccc(NC(=O)c3ccccc3)cc2)cc1C	HTR5A ag 13.3
C=CCNCCCCOc1cccc(Br)c1	none
CC1Nc2ncnc(N3CCOCC3)c2N(Cc2ccccc2)C1=O (stereo not drawn)	none
O=[N+]([O-])c1ccc(/C=N/Nc2nc(NCc3ccccc3)nc(N3CCOCC3)n2)cc1	none
COC(=O)C1=C(C)N(Cc2ccccc2)C(=NCc2ccc(OC)cc2)N[C@H]1c1cccc(F)c1	none
COc1cccc(-c2cc(C(=O)Nc3ccncc3)c3ccccc3n2)c1	HTR5A ag 14
O=C(Nc1ccc2c(c1)OCCO2)NC1CCCCC1	none
Cc1cccc(C)c1NC(=O)C(=O)NCCc1c[nH]c2ccccc12	none
COc1ccccc1-n1c(SCC(=O)NCC2CCCO2)nc2c([nH]c3ccccc32)c1=O (stereo not drawn)	HTR5A inv ag 38, OPRM1-OPRD1 inv 45
C=CCNC(=O)c1onc(CSc2ccc(F)c(F)c2)c1C(=O)NCC=C	HTR5A ag 13
Cc1cccc(C)c1NC(=O)c1c[nH]c2ccccc12	none
COc1ccc(C(=O)C(C)OC(=O)c2nc3nccc(C)n3n2)cc1 (stereo not drawn)	none
Cc1cccc(OCC(=O)Nc2ccc3c(c2)nc2n3CCOC2)c1	none
C/C(=N/NS(=O)(=O)c1ccc(C)cc1)c1c[nH]c2ccccc12	HTR5A ag 11.1
Nc1nc(Cl)c(N)c(NCC2(CO)CC(CCc3ccccc3)C2)n1 (stereo not drawn)	none
CC(=O)c1ccc(N=C2C(=O)Nc3ccccc32)cc1	OPRM1-OPRD1 inv 53
COc1ccc(CNS(=O)(=O)c2ccc(F)c(C(=O)Nc3ccccc3OC)c2)cc1	HTR5A ag 9.5
Cc1ccccc1-n1c(SCc2cc(=O)n3ccccc3n2)nc2[nH]ncc2c1=O	none
Cc1nc(N2CCCCC2)c2c(C)c(C(=O)Nc3cccc(C(F)(F)F)c3)sc2n1	HTR5A ag 14
COc1ccc(-c2c[n+](CC(=O)OC3CC(C)CCC3C(C)C)c3n2CCC3)cc1 (stereo not drawn)	none
Cc1ccc(Nc2c(-c3ccccn3)nc3cccc(C)n23)cc1	OPRM1-OPRD1 inv 34
O=C(NCCCCCCNC(=O)c1ccccc1O)c1ccccc1O	none
Cc1cc(C(=O)COC(=O)c2ccc(O)cc2)c(C)n1CC1COc2ccccc2O1 (stereo not drawn)	HTR5A ag 12
Cc1ccc(Cn2ccsc2=NC(=O)CCl)cc1	MOR-DOR ag 59, HTR5A ag 92
COC(=O)c1c(NC(=O)CCC(=O)O)sc2c1CCCCC2	HTR5A ag 13.7
c1ccc2c(c1)nc(N1CCCCC1)c1ccccc12	none
C=C(C)c1cccc(C(C)(C)NC(=O)Nc2cc(C)ccn2)c1	none
COC(=O)c1cn(NC(=O)c2cccc(N(C)C)c2)c(=O)c2ccccc12	HTR5A ag 9.2
CNC(=S)NCCN1CCOCC1	HTR5A ag 13
Cc1cc(C)c2c(c1)C1C=CCC1C(c1ccc(S(=O)(=O)N3CCOCC3)cc1)N2 (stereo not drawn)	none
O=C(Nc1ccccc1F)c1ccc(CNS(=O)(=O)c2cccc(C(F)(F)F)c2)cc1	HTR5A ag 11.5
CCN=c1sc(C(=O)OC)cc(=O)n1CC	HTR5A ag 11
Cc1cc(C(F)(F)F)nc(NCc2cccnc2)n1	none
CCc1ccc(S(=O)(=O)/N=C2/C=C(Sc3ncn[nH]3)C(=O)c3ccccc32)cc1	MOR-DOR ag 30
O=C(N/N=C/c1cc(Br)c(Br)o1)c1cc2ccccc2o1	none
Cc1c(C(=O)NCCC2=CCCCC2)sc2ncnc(N3CCCCC3C)c12 (stereo not drawn)	HTR5A ag 10.8
O=[N+]([O-])c1ccccc1OCCN1CCCC1	none
O=C(COc1ccccc1)Nc1ccc(CSc2ccccc2)cc1	HTR5A ag 11.7
NC(=O)c1cccc(NC(=O)CCCCC(=O)Nc2cccc(C(N)=O)c2)c1	none
C/C(=N/NS(=O)(=O)c1cccc([N+](=O)[O-])c1)c1c[nH]c2ccccc12	none
O=C(Cc1ccccc1)Nc1ccnn1C1CCN(Cc2ccc(CO)o2)CC1	none
COc1c(F)c(F)c(C(=O)Nc2ccc(N3CCN(Cc4ccccc4)CC3)cc2)c(F)c1F	HTR5A ag 9.8
Cc1cc2ccccc2n1CCNC(=O)COc1ccccc1	MOR-DOR ag 31
COc1ccccc1C(=O)NCCCNC(=O)c1ccccn1	none
COc1cccc(Cn2c(=O)oc3ccccc32)c1	none
